Screens from PubChem BioAssay.
CBX7 inh: CBX7 chromodomain binding inhibitors, primary screen, biochemical, AlphaScreen. Chromobox protein homolog 7 (Homo sapiens), O95931. AlphaScreen His6-CBX7 / biotin-H3K27me3 peptide binding; active compounds read low. normalised signal (fraction of DMSO) (concentration not given with the values). 1.1% of 66,000 active; in the data active means normalised signal below about 0.5
Target sequence (O95931 whole entry, looked up): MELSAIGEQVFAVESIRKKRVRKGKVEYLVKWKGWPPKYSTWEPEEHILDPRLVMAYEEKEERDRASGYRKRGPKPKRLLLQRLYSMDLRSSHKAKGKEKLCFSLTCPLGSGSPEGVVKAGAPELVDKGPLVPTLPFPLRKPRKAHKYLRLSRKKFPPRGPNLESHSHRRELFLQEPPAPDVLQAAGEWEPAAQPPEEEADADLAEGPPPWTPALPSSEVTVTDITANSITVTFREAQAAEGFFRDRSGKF
* marks the source's active call; other numbers are inactive results; ! = not active in a repeat. The full list was thinned out, with hits kept by preference.

What do the screens show for `N#Cc1nc(COc2ccccc2)oc1N1CCCCC1`?
CBX7 inh: 0.638

How did Cc1cccnc1NC(c1ccccc1)c1ccc2cccnc2c1O (configuration not stated) do in these assays?
CBX7 inh: 0.0316*

How did COc1ccc(C)cc1S(=O)(=O)NCCc1c(C)[nH]c2ccc(C)cc12 do in these assays?
CBX7 inh: 0.404*

How did O=C(CN1C(=O)CCSc2ccccc21)NCCN1CCOCC1 do in these assays?
CBX7 inh: 0.996

Results for Cc1ccc(S(=O)(=O)c2nc(-c3ccccc3C)oc2N2CCCCCC2)cc1 ?
CBX7 inh: 0.9

Results for COc1ccccc1C(=O)Nc1nnc(-c2ccccc2SCc2ccccc2)s1 ?
CBX7 inh: 1.03

What do the screens show for `COc1ccc(S(=O)(=O)NCCc2c(C)[nH]c3ccc(Br)cc23)cc1C`?
CBX7 inh: 0.567

Results for O=C(O)C(NS(=O)(=O)c1cccc2cccnc12)c1ccccc1 (configuration not stated) ?
CBX7 inh: 1.02

Results for CCOC(=O)c1cnc2c(C)cc(Cl)cc2c1Nc1ccc(N(C)C)cc1 ?
CBX7 inh: 0.828

Results for Cc1cccc(N2CCN(CCNC(=O)c3ccc4nc(N5CCOCC5)sc4c3)CC2)c1C ?
CBX7 inh: 1.27

Results for CC(C)Cc1ccc(-c2csc(Nc3ccc4c(c3)OCO4)n2)cc1 ?
CBX7 inh: 0.195*!

Results for CC1CCN(c2oc(COc3cccc(Cl)c3)nc2C#N)CC1 ?
CBX7 inh: 0.573

What do the screens show for `Clc1ccc(-c2csc(Nc3ccc4c(c3)OCO4)n2)cc1`?
CBX7 inh: 0.638

How did COc1ccc(OC)c(NC(=O)c2c(NCc3cccs3)sc3c2CCCC3)c1 do in these assays?
CBX7 inh: 0.593

How did CCCCN(C)S(=O)(=O)c1ccc(C(=O)Nc2nnc(C3CC3)o2)cc1 do in these assays?
CBX7 inh: 0.034*

How did Cc1ccc(SCc2nc3ccccn3c2Cl)cc1 do in these assays?
CBX7 inh: 0.994

What do the screens show for `COc1ccccc1-c1nnc(NC(=O)c2ccc(S(=O)(=O)N(C)C)cc2)o1`?
CBX7 inh: 0.036*

How did CC1CCc2c(C(=O)NCCCSC3CCCCC3)csc2C1 (configuration not stated) do in these assays?
CBX7 inh: 1.11

How did CCOC(=O)c1cnc2cc(C(F)(F)F)ccc2c1Nc1ccc(OC)c(Cl)c1 do in these assays?
CBX7 inh: 0.904

Results for Cc1ccccc1NCc1nc2ccccc2n1Cc1ccccc1 ?
CBX7 inh: 0.415*

What do the screens show for `Cc1ccc2c(c1)NCC(C(=O)NCc1cccnc1)O2` (configuration not stated)?
CBX7 inh: 1.49

Results for COCCNC(=O)c1ccc(-c2nn(C)c(=O)c3ccccc23)cc1 ?
CBX7 inh: 1.07

What do the screens show for `COc1ccccc1CNS(=O)(=O)c1ccc2[nH]cc(C(=O)O)c(=O)c2c1`?
CBX7 inh: 0.712

What do the screens show for `CCOC(=O)c1cnc2c(C)cc(Cl)cc2c1Nc1ccc2c(c1)OCCO2`?
CBX7 inh: 0.864

How did CC(C)CC(=O)NC(c1cccs1)c1ccc2cccnc2c1O (configuration not stated) do in these assays?
CBX7 inh: 0.102*

What do the screens show for `COc1ccc(OC)c(NC(=O)c2c(NCc3cccs3)sc3c2CCC3)c1`?
CBX7 inh: 0.951

How did COc1cc(OC)cc(-c2nnc(NC(=O)c3ccc(S(=O)(=O)N4CCCC(C)C4)cc3)o2)c1 (configuration not stated) do in these assays?
CBX7 inh: 1.06

How did CCC(=O)Nc1nc(C)c(-c2csc(Nc3ccccc3OC)n2)s1 do in these assays?
CBX7 inh: 0.832

Results for c1ccc(Cn2c(NCc3ccc4c(c3)OCO4)nc3ccccc32)cc1 ?
CBX7 inh: 0.937

How did CCCn1cnc2cc(NCc3ccc(C)cc3)ccc21 do in these assays?
CBX7 inh: 0.463*

How did Cc1cc(C)n2c(Nc3ccccc3C)c(-c3ccccn3)nc2n1 do in these assays?
CBX7 inh: 1.07

How did CCC(=O)Nc1nc(C)c(-c2csc(Nc3ccc(OC)cc3)n2)s1 do in these assays?
CBX7 inh: 0.497*

How did COc1ccccc1-c1nnc(NC(=O)c2ccc(S(=O)(=O)N3CCC(C)CC3)cc2)o1 do in these assays?
CBX7 inh: 0.852

Results for CCC(=C(c1ccc(OC)cc1)c1ccc(OC)cc1)c1cn(CCCN(C)C)c2ccccc12 ?
CBX7 inh: 0.273*

Results for CCc1ccc(N2CC(c3nc4ccccc4n3CCOc3ccccc3OC)CC2=O)cc1 (configuration not stated) ?
CBX7 inh: 0.908

Results for COc1ccc(-c2noc(/C=C/c3ccccc3)n2)cc1 ?
CBX7 inh: 1.27

Results for Cc1c(Cl)cccc1Nc1nc(-c2cccs2)cs1 ?
CBX7 inh: 0.838

What do the screens show for `COc1ccc(CNC(=O)C2CCN(C(=O)c3cc4sccc4n3C)CC2)cc1`?
CBX7 inh: 1.03

How did CCOc1ccc(NC(=O)C2CCCN(S(=O)(=O)c3cccnc3)C2)cc1 (configuration not stated) do in these assays?
CBX7 inh: 0.994

What do the screens show for `Cc1[nH]c2c(ccc3ccccc32)c(=O)c1CN1CCCCCC1`?
CBX7 inh: 1.13

How did O=C(CCS(=O)(=O)c1ccccc1)Nc1ccc2nc3n(c(=O)c2c1)CCCCC3 do in these assays?
CBX7 inh: 1.02

How did COc1ccc(-c2nnc(NC(=O)c3ccc(S(=O)(=O)N(C)C4CCCCC4)cc3)o2)cc1 do in these assays?
CBX7 inh: 0.924

Results for COCc1nnc(NC(=O)c2ccc(S(=O)(=O)N3CCCCC3C)cc2)o1 (configuration not stated) ?
CBX7 inh: 0.736

How did O=C(NCc1ccc2c(c1)OCO2)c1ccc2c(c1)N(Cc1ccc(Cl)cc1)CCS2 do in these assays?
CBX7 inh: 1

What do the screens show for `O=C(Nc1nnc(C2CC2)o1)c1ccc(S(=O)(=O)N2CCCCCC2)cc1`?
CBX7 inh: 0.00107*

How did CCN1C(=O)c2ccccc2S(=O)(=O)c2ccc(C(=O)N3CCN(C)CC3)cc21 do in these assays?
CBX7 inh: 1.04

Results for Cc1cccc2nc(-c3ccncc3)c(Nc3ccc4c(c3)OCO4)n12 ?
CBX7 inh: 0.988

Results for COc1cccc(-c2nnc(NC(=O)c3ccc(S(=O)(=O)N(C)C)cc3)o2)c1 ?
CBX7 inh: 0.229*

How did Cc1ccc(CNc2ccc3c(c2)nc(C)n3C)cc1 do in these assays?
CBX7 inh: 0.958

How did COCc1nnc(NC(=O)c2ccc(S(=O)(=O)N3CCOCC3)cc2)o1 do in these assays?
CBX7 inh: 0.691

What do the screens show for `O=C(c1cc(-c2ccncc2)nc2ccccc12)N1CCN(c2ccccn2)CC1`?
CBX7 inh: 0.847

Results for CCOC(=O)c1c(NC(=O)CN2CCC(C)CC2)sc2c1CCC(C)C2 (configuration not stated) ?
CBX7 inh: 0.996

How did CCOC(=O)N1CCC(Nc2c(N3CC(C)CC(C)C3)c(=O)c2=O)CC1 (configuration not stated) do in these assays?
CBX7 inh: 0.841

Results for CCOc1ccc(-n2c(-c3ccccc3F)nc3c(cnn3-c3ccccc3)c2=O)cc1 ?
CBX7 inh: 0.538

How did NS(=O)(=O)c1ccc(CCNC(=O)Cn2cnc3sc4c(c3c2=O)CCCC4)cc1 do in these assays?
CBX7 inh: 1.03
